The whole screen tested about 48,000 compounds, of which about 13,000 (27%) showed an effect of 50% or more. The list shows a part of the results.
system: Wolbachia pipientis; experiment: Anti-Wolbachia Cell-Based Screen; assay type: functional; parameters: scale not given: in the data most compounds retested in dose-response had high values; settings: 5 µM

Compound	Percent Effect
CSc1cc2c(cc1NC(=O)NCC(C)(C)C(N)=O)OCCO2	-12.99%
Cc1nc(Cn2c3c(ccc2=O)CCN(CC2CCC2)CC3)cs1.O=C(O)C(F)(F)F.O=C(O)C(F)(F)F	-14.62%
COc1ccncc1NC(=O)c1[nH]nc(C(C)C)c1Br	-9.572%
COc1ccc(CNC2CCN(CCc3ccncc3)CC2)cc1O	-10.08%
COCCOc1ccc(NC(=O)C2CC(=O)N(C3CC3)C2)cn1 (stereo not drawn)	124.3%
CCC(C)c1csc(NC(=O)Cc2csc(-c3nnc[nH]3)n2)n1 (stereo not drawn)	-13.2%
CN(Cc1nc2c(cnn2C)c(=O)[nH]1)Cc1ccc(F)cc1F	-0.6664%
CCNC(=O)C1CN(Cc2c(-c3cc(C)on3)nn(C)c2Cl)CCO1 (stereo not drawn)	-15.99%
CN(C)C(=O)CO[C@H]1COCCN(C2CCOCC2)C1	-5.811%
CCN(CC1CCCO1)C(=O)Nc1cc(C(=O)OC)ccc1F (stereo not drawn)	-7.432%
CCC(C)N(Cc1cccnc1)Cc1ccc2c(c1)OCCO2 (stereo not drawn)	9.848%
Cc1cccc(C(=O)N2CCCC2)c1NCC(=O)NC1(C#N)CCCC1	-7.992%
O=C(c1cnco1)N1CCCC(Cc2cccc3ncccc23)C1 (stereo not drawn)	-11.15%
CCOc1ncccc1CNC(=O)Nc1ccc(CC)cc1	115%
Cc1ccnc(OC[C@@]23CCO[C@@H]2CCN(c2ncc(F)cn2)C3)n1.O=C(O)C(F)(F)F	-3.381%
CC[C@@H](CO)NC(=O)c1coc(COc2ccc(OC)cc2)n1	-6.129%
Cn1cccc1C(=O)N1CC[C@@H]2[C@@H]1CC(=O)N2CC1CCOCC1	-5.807%
CCO[C@H]1CC[C@H]2[C@H]1OCCN2C(=O)COc1ccccc1	74.73%
Nc1cc(-c2cccs2)nn(CC(=O)N2CCc3ccccc32)c1=O	164.1%
CN(C)S(=O)(=O)N1CC[C@]2(O)CCN(c3nccs3)C[C@@H]2C1	-7.348%
CN(C)CCOc1cccc(CN2CCCC3(C2)CN(C)C(=O)O3)c1 (stereo not drawn)	103.2%
Cc1cc(NCCS(C)(=O)=O)n2nc(C)cc2n1	-11.18%
COc1ccc2c(ccn2CCC(=O)O)c1	-1.885%

Compound	Percent Effect
CNS(=O)(=O)CC(=O)NC(C)Cc1ccc(-c2ccccc2)cc1 (stereo not drawn)	-4.402%
CN1CCN(Cc2cnc(S(=O)(=O)CC3CC3)n2CC2CCCO2)CC1 (stereo not drawn)	-10.61%
CN(C)c1ccc(C(=O)NCC2(O)CCOCC2)cc1	-16.02%
O=C(c1ccc(O)nc1)N1CCN(C(=O)c2ccc(F)cc2F)CC1	-4.376%
Cn1cccc1C(=O)NCc1cn2c(n1)CN(Cc1ccccn1)CC2.O=C(O)C(F)(F)F.O=C(O)C(F)(F)F	-5.455%
Cc1noc(Cl)c1CCC(=O)N1CCC(CC(N)=O)CC1	-2.795%
Cc1nn(CC(C)C)c(N(C)C)c1CNCCCNS(C)(=O)=O	11.35%
O=C(O)C(F)(F)F.O=C(O)C(F)(F)F.c1cc(CN2Cc3nccn3CC(Cn3cncn3)C2)ccn1 (stereo not drawn)	106.6%
CC(C)(C)c1c[nH]c([C@@H]2COCCN2C2CCCCC2)n1	-16.61%
CCC1CCCCN1C(=O)Cn1nc(-c2ccc(C)o2)cc(N)c1=O (stereo not drawn)	125.9%
Cn1ccnc1CNC(=O)N1CCCC(Cc2nccn2C)C1 (stereo not drawn)	-2.047%
Cc1ccsc1[C@@H]1CCN(C(=O)CCC(=O)c2ccccc2)C[C@H]1O	-8.391%
COCCN(Cc1cccc(O)c1)Cc1ccccc1F	0.04507%
CSc1ccccc1CN1C[C@@H]2CC[C@H](C1)N(CC1CC1)C2=O	-21.61%
Cc1ccc(S(=O)(=O)NCc2[nH]ncc2Br)cc1C	-4.089%
CCN(CC1=CCN(C)CC1)C(=O)CCOC	97.45%
CC(NC1(CNC(=O)C(C)(C)C#N)CCOCC1)c1ccccc1 (stereo not drawn)	-5.654%
CNC(=O)N1CCc2cc(C(=O)N(C)C)c(NCC3CC3)nc2CC1.O=C(O)C(F)(F)F	7.418%
O=C(O)C(F)(F)F.O=C(c1cccnc1)N1CCC2(CC1)CCN(c1ccsc1)C2=O	13.97%
CC(C)(C)NC(=O)Cn1c(=O)n(Cc2ccco2)c2ncccc21	95.67%
CC(C)CN(Cc1ccc(C(F)(F)F)nc1)Cc1cnn(C)c1	-7.949%
Cc1cn(CC(=O)NC2CCC3(CC2)OCCO3)c2ccccc12	-12.26%
CS(=O)(=O)N1CCOC(CNC(=O)c2cccc(C#N)c2)C1 (stereo not drawn)	-22.73%

Compound	Percent Effect
COc1ccc(C2=CCN(C(=O)C3CCCN(C(N)=O)C3)CC2)cc1 (stereo not drawn)	7.391%
Cc1nc(N(C)C)nc2c1COCC21CCN(C(=O)NCC(C)C)C1 (stereo not drawn)	114.7%
COCCCn1nnc(C2(NC(=O)c3ccccc3)CCCC2)n1	-42.57%
COc1cc(N2C[C@@H]3COC[C@]3(C(=O)NC3CC(F)(F)C3)C2)ncn1.O=C(O)C(F)(F)F	12.94%
N#Cc1ccc(CN2CCC(CCc3ccc(O)cc3)CC2)cc1	-49.48%
Cn1ncc2c(NCC3CCS(=O)(=O)C3)nc(C3CCCC3)nc21 (stereo not drawn)	-5.604%
O=C(c1ccc(N2CCCCCC2)nn1)N1CCc2ccccc21	130.8%
Cc1cc(=O)n(CC(=O)NCC2CCCO2)c(-c2cccc(Cl)c2)n1 (stereo not drawn)	14.67%
Cc1cc(Nc2cnccn2)cc(C2CCCNC2)n1 (stereo not drawn)	90.08%
CCC(CO)n1cnc2scc(C)c2c1=O (stereo not drawn)	100.6%
CC(C)(C)CN1CC(O)CN(C(=O)c2cccc(C(F)(F)F)c2)CC1=O (stereo not drawn)	85.94%
CSc1nccc(N2CCC(NCCN3CCOCC3)CC2)n1	-2.784%
CCOc1cc(Cl)c(CN2CCC3(CCCNC3=O)C2)cc1OC (stereo not drawn)	104.3%
Cc1ccc(-c2cccc(CC3(C(=O)O)CCOCC3)c2)c(C)c1	93.34%
Cc1cc(C)nc(NC2CCOC3(CCCC3)C2)n1 (stereo not drawn)	-13.03%
O=C(NC1COC2(CCN(CC3CCC3)CC2)C1)c1ccccn1.O=C(O)C(F)(F)F (stereo not drawn)	9.161%
CNS(=O)(=O)CC1CCCN1c1ccc(Cl)cn1 (stereo not drawn)	-0.6453%
CCC(C)[C@H](NC(=O)c1cc(Br)ccc1-n1cnnn1)C(=O)OC (stereo partly drawn)	6.622%
CN(CC1(O)CCN(c2ccnc3ccncc23)CC1)C(=O)CCN	110.4%
Cc1cc(N2CCC(C(=O)O)(n3ccc(C(C)(C)C)n3)CC2)nc(N)n1	-17.81%
CCC(C)(CO)NC(=O)Nc1cc2c(cc1SC)OCCO2 (stereo not drawn)	-5.152%
Cc1ccc(CN2CCOC3(COCCN(Cc4ccncc4)C3)C2)o1.O=C(O)C(F)(F)F.O=C(O)C(F)(F)F.O=C(O)C(F)(F)F (stereo not drawn)	-16.88%

Source: ChEMBL document CHEMBL3988442, “University of Dundee, Small-Polar-MMV Screening Library” (2021)
